Among the data in PubChem BioAssay (NCI) are growth inhibition values, retold here.

Structures are written as SMILES. About 79,000 compounds went through this panel and 15% of them were active in at least one assay; those are over-represented in the sample as a whole. Values without a mark were called inactive. Calls of active or inactive are those of the source. No stated cut-off is given here; in the data, active means growth inhibition above about 70%; inactive means the rest.

Experiment [1] can be described thus: NCI Yeast Anticancer Drug Screen. Data for the rad50 strain (AID 155).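 Further: 0% = growth of vehicle-only cultures of the same strain.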 The conditions noted are these: S. cerevisiae rad50 strain growth inhibition; at 50.0 µM; active compounds read high. The procedure, abridged:
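Yeast carrying a defined DNA repair defect were exposed to test compounds, and growth was compared with vehicle-treated controls to give percent inhibition.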

Experiment [2] can be described thus: NCI Yeast Anticancer Drug Screen. Data for the mec2-1 strain (AID 157). The conditions noted are these: S. cerevisiae mec2-1 strain, at 50.0 µM, active compounds read high. The procedure, abridged: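 Strain: mec2-1 (DNA repair/cell cycle alteration). Compound exposure, then growth measured; inhibition expressed relative to vehicle.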
Experiment [3] can be described thus: NCI Yeast Anticancer Drug Screen. Data for the sgs1 mgt1 strain (AID 161).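 Further: 0% = growth of cultures given vehicle only.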 The conditions noted are these: S. cerevisiae sgs1 mgt1 strain, at 50.0 µM, active compounds read high. The procedure, abridged:
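Genetically altered yeast, compound exposure, growth inhibition relative to vehicle.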

Experiment [4] can be described thus: NCI Yeast Anticancer Drug Screen. Data for the cln2 rad14 strain (AID 165).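 Further: 0% = growth equal to vehicle treated cultures.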 Particulars: S. cerevisiae cln2 rad14 strain, at 50.0 µM, active compounds read high. In outline:
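Compounds are applied to the cln2 rad14 yeast strain, and growth is then compared with that of vehicle-treated cultures to give inhibition.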

Experiment [5] in a line: NCI Yeast Anticancer Drug Screen. Data for the bub3 strain (AID 167). Particulars: S. cerevisiae bub3 mutant strain, at 50.0 µM, active compounds read high. In outline: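 Compounds were applied to a genetically altered yeast strain carrying a cell-cycle control defect. Growth inhibition was scored against vehicle-treated controls.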
Experiment [6] can be described thus: NCI Yeast Anticancer Drug Screen. Data for the mlh1 rad18 strain (AID 175). The conditions noted are these: S. cerevisiae mlh1 rad18 strain growth inhibition; at 50.0 µM; active compounds read high. In outline: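 Read-out is yeast growth inhibition, calculated against vehicle-only controls. The compound was applied to a strain engineered with DNA damage repair alterations.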

In the case of `CC1CC(=O)NC(=O)C1`, the growth inhibition in experiment [1] is -7.25%; in experiment [2] it was -4.1%; in experiment [3], -18.8%; in experiment [4] it was -13%; in experiment [5], 6.3%; in experiment [6], -22.7%.

`CC(C)(C)c1ccc(-c2nc3ccc(Cl)cc3c(=O)o2)cc1`: the growth inhibition is -26.6% in experiment [1]; -24.5% in experiment [2]; -7.85% in experiment [3]; -48.3% in experiment [4]; -17.6% in experiment [5]; 0.45% in experiment [6].

Regarding `C/C(Cc1cccc2ccccc12)=N/NC(N)=O`, the growth inhibition in experiment [1] is 2.35%; in experiment [2], -27.8%; in experiment [3], -19.1%; in experiment [4], -8%; in experiment [5], -12.1%; in experiment [6], -8.45%.

As to `COc1c2ccoc2cc2oc(=O)ccc12`, the growth inhibition was 10% in experiment [1]; -7.1% in experiment [2]; 12.8% in experiment [3]; 14.3% in experiment [4]; 22.4% in experiment [5]; 20.4% in experiment [6].

Consider `CCC(C)NC(=O)C1C2CCC(C2)C1C(=O)NC(C)CC` (centres undefined), for which the growth inhibition is 10.7% in experiment [1]; -2.9% in experiment [2]; -10.2% in experiment [3]; -18.9% in experiment [4]; -7.5% in experiment [5]; 7% in experiment [6].

With `COC(=O)CCC(N)C(=O)O` (centres undefined), the growth inhibition in experiment [1] is 10.2%; in experiment [2] it was -11.2%; in experiment [3] it was -7.15%; in experiment [4], -10.3%; in experiment [5], -24.9%; in experiment [6] it was -4.2%.

For `CCCCCCCC(=O)N1CCCC(C)C1` (centres undefined), the growth inhibition in experiment [1] was -7.8%; in experiment [2], -25.8%; in experiment [3], 9.3%; in experiment [4], -5.75%; in experiment [5] it was -35.3%; in experiment [6], -3.9%.

On to `Cc1ccc(NC(=O)c2ccc(C)c(N)c2)c(C)c1`, for which the growth inhibition was -16.2% in experiment [1]; -21.2% in experiment [2]; -15.8% in experiment [3]; -9.7% in experiment [4]; -25.1% in experiment [5]; -5.7% in experiment [6].

In the case of `COc1ccc(C#N)c(-c2ccccc2)c1`, the growth inhibition in experiment [1] was -11.2%; in experiment [2], -13.2%; in experiment [3], 17.5%; in experiment [4], 3.05%; in experiment [5], -6.25%; in experiment [6] it was -12.3%.

Turning to `CC1(C(=O)O)CCCC1C(=O)O` (centres undefined), the growth inhibition is 12.5% in experiment [1]; 6.8% in experiment [2]; 1.75% in experiment [3]; -8.05% in experiment [4]; -1.25% in experiment [5]; 12.1% in experiment [6].

As to `O=[N+]([O-])c1ccc(Cl)c(N=Nc2ccccn2)c1`, the growth inhibition in experiment [1] is 20.2%; in experiment [2], -14.9%; in experiment [3], 21.4%; in experiment [4], -36.9%; in experiment [5], -10%; in experiment [6] it was 18.6%.

Turning to `CCCCCOC(=O)c1cc2ccccc2cc1O`, the growth inhibition was -3% in experiment [1]; -8.05% in experiment [2]; -8.95% in experiment [3]; -39.6% in experiment [4]; 30.1% in experiment [5]; -7.8% in experiment [6].

Take `C=Cc1c(C)c(C)c(C=C)c(C)c1C`: the growth inhibition was -3.85% in experiment [1]; 6.65% in experiment [2]; -8.2% in experiment [3]; 4.75% in experiment [4]; -10.2% in experiment [5]; -17.3% in experiment [6].

With `CCOC(=O)C(O)(NC(C)=O)C(F)(F)F` (centres undefined), the growth inhibition in experiment [1] was 27.9%; in experiment [2] it was -3.9%; in experiment [3] it was -0.8%; in experiment [4] it was 17.4%; in experiment [5], 0.2%; in experiment [6] it was -47.4%.

On to `CCCCOC(=O)c1cc2ccccc2oc1=O`, for which the growth inhibition is 34.5% in experiment [1]; 9.9% in experiment [2]; 25.1% in experiment [3]; 15.7% in experiment [4]; 27.2% in experiment [5]; 34% in experiment [6].

Turning to `O=C(c1ccccc1)c1cc(Cl)ccc1N1C(=O)C=CC1=O`, the growth inhibition was 99.2% (active) in experiment [1]; 99.7% (active) in experiment [2]; 99.7% (active) in experiment [3]; 99.2% (active) in experiment [4]; 99% (active) in experiment [5]; 99.5% (active) in experiment [6].

For the compound `COc1cc(Nc2nc3ccccc3nc2C(=O)O)cc(OC)c1OC`, the growth inhibition in experiment [1] is -26.2%; in experiment [2], -9.45%; in experiment [3], -16.1%; in experiment [4] it was 2.5%; in experiment [5] it was 16.9%; in experiment [6] it was -45.4%.

Take `C=CCOC(=O)NC1C(OC(C)[C@@H](NC(=O)OCc2ccccc2)C(=O)OC(C)(C)C)OC(COC(C)=O)C(OC(C)=O)C1OC(C)=O` (some centres undefined): the growth inhibition in experiment [1] is -26.9%; in experiment [2] it was -23.8%; in experiment [3], -16.4%; in experiment [4] it was 22.1%; in experiment [5] it was -1.55%; in experiment [6], -4.15%.

In the case of `O=C(O)CS/C(=N\S(=O)(=O)c1ccccc1)Nc1cccc(Cl)c1`, the growth inhibition in experiment [1] is -2.85%; in experiment [2] it was -24.9%; in experiment [3], 19.1%; in experiment [4], 12%; in experiment [5], 5.45%; in experiment [6], -7.85%.
